Results from PubChem BioAssay AID1332 (Southern Research Institute, 2008).
Converted amounts (≈) assume the structure as drawn. Hit rate of the full screen: of about 1,100 compounds, about 170 (15%) were called active. How the calls were made is not given here. Not all results are given here. Non-standard residues stand in square brackets, D forms with d. Residues, ends and D or L forms follow the SMILES beside them. *: point of attachment. Sta = CC(C)C[C@H](N)[C@@H](O)CC(=O)O; Isovaleryl = CC(C)CC(=O)*

Assay: Confirmatory growth inhibition assay, mycobacterium tuberculosis h37rv, with cytotoxicity (AID 1332);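 on CC50: Vero cells exposed to compounds for 72 hours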;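 on IC50: bacteria incubated 7 days before adding Alamar blue readout reagent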
Settings: M. tuberculosis H37Rv growth inhibition; CC50: measured here: Vero cell cytotoxicity; IC50: measured here: IC50 H37Rv replicates

SMILES | IC50 [µg/mL] | outcome | CC50 [µg/mL]
C[N+]1(C)C2CC[C@H]1CC(OC(=O)C(CO)c1ccccc1)C2 (stereo partly specified) | > 20 | inactive | –
C/C(=C(/CCO)SSCC1CCCO1)N(C=O)Cc1cnc(C)nc1N (stereo unspecified) | > 20 | inactive | –
N=C(N=C(N)N)N1CCOCC1 | > 20 | inactive | –
Cc1c(-c2ccccc2)oc2c(C(=O)OCCN3CCCCC3)cccc2c1=O | > 20 | inactive | –
CO[C@@]1(NC(=O)[C@H](C(=O)O)c2ccc(O)cc2)C(=O)N2C(C(=O)O)=C(CSc3nnnn3C)CO[C@@H]21 | > 20 | inactive | –
O=C1C(=O)c2ccccc2C(O)=C1C1CCC(c2ccc(Cl)cc2)CC1 (stereo unspecified) | 10.1 (≈ 27.6 µM) | active | > 6
COc1ccc2cc1Oc1ccc(cc1)C[C@H]1c3cc(c(OC)cc3CCN1C)Oc1c(OC)c(OC)cc3c1[C@H](C2)N(C)CC3 | > 20 | inactive | > 6
CN1C(CC(O)c2ccccc2)CCCC1CC(O)c1ccccc1 (stereo unspecified) | > 20 | inactive | –
COc1ccc2c(c1)N(C[C@H](C)CN(C)C)c1ccccc1S2 | > 20 | inactive | > 6
CN1CCc2c(c3ccccc3n2Cc2ccccc2)C1 | > 20 | inactive | –
CC(=O)c1ccc2c(c1)N(CCCN1CCC(CCO)CC1)c1ccccc1S2 | > 20 | inactive | –
Clc1ccc(Cn2c(CN3CCCC3)nc3ccccc32)cc1 | 3.58 (≈ 11 µM) | active | –
CC(C)CC(=O)N[C@H](C(=O)N[C@H](C(=O)N[C@@H](CC(C)C)[C@@H](O)CC(=O)N[C@@H](C)C(=O)N[C@@H](CC(C)C)[C@@H](O)CC(=O)O)C(C)C)C(C)C (Isovaleryl-VV[Sta]A[Sta]-OH) | > 20 | inactive | –
CC(=O)N(CC(O)CN(C(C)=O)c1c(I)c(C(=O)NCC(O)CO)c(I)c(C(=O)NCC(O)CO)c1I)c1c(I)c(C(=O)NCC(O)CO)c(I)c(C(=O)NCC(O)CO)c1I (stereo unspecified) | > 20 | inactive | –
CCN(CC)CCOC(=O)C(c1ccccc1)c1ccccc1 | > 20 | inactive | –
CC(C(=O)O)c1ccc(N2Cc3ccccc3C2=O)cc1 (stereo unspecified) | > 20 | inactive | –
CCN[C@H]1C[C@H](C)S(=O)(=O)c2sc(S(N)(=O)=O)cc21 | > 20 | inactive | –
CN1CCCN(C(c2ccccc2)c2ccc(Cl)cc2)CC1 (stereo unspecified) | 19.3 (≈ 61.3 µM) | active | > 6
CN(C)CC/C=C1\c2ccccc2CSc2ccccc21 | > 20 | inactive | > 6
CC(=O)Nc1ccc(O)cc1 | > 20 | inactive | –
Cc1noc(NS(=O)(=O)c2ccc(N)cc2)c1C | 8.76 (≈ 32.8 µM) | active | –

SMILES | IC50 [µg/mL] | outcome | CC50 [µg/mL]
CCC1NC(=O)c2cc(S(N)(=O)=O)c(Cl)cc2N1 (stereo unspecified) | > 20 | inactive | –
CC(C)(C)C(=O)OCOC(=O)[C@@H]1N2C(=O)[C@@H](NC(=O)[C@H](N)c3ccccc3)[C@H]2SC1(C)C | > 20 | inactive | –
c1ccc(CNc2ncnc3nc[nH]c23)cc1 | > 20 | inactive | –
CN(C)CC/C=C1\c2ccccc2COc2ccccc21 | > 20 | inactive | –
OCCOCCN1CCN(C(c2ccccc2)c2ccc(Cl)cc2)CC1 (stereo unspecified) | > 20 | inactive | –
O=C(OCC(O)CO)c1ccccc1Nc1ccnc2cc(Cl)ccc12 (stereo unspecified) | > 20 | inactive | –
CCCCc1cc2ccccc2c(OCCN(C)C)n1 | 13.5 (≈ 49.5 µM) | active | –
CC(C)(C)NC[C@@H](O)COc1cccc2c1CCCC2=O | > 20 | inactive | –
C[C@@H]1CC[C@H]2[C@@H](C)C(=O)O[C@@H]3OC4(C)CC[C@@H]1[C@]32OO4 | > 20 | inactive | –
CC(=O)NS(=O)(=O)c1ccc(N)cc1 | > 20 | inactive | –
Nc1ccc(S(=O)(=O)Nc2ncccn2)cc1 | 13.4 (≈ 53.4 µM) | active | –
Nc1ccc(S(=O)(=O)Nc2ccccn2)cc1 | > 20 | inactive | –
Fc1ccc([C@@H]2CCNC[C@H]2COc2ccc3c(c2)OCO3)cc1 | 13.1 (≈ 39.7 µM) | active | 4.88 (≈ 14.8 µM)
NC(=O)N/N=C/c1ccc([N+](=O)[O-])o1 | 11.5 (≈ 58 µM) | active | > 6
O=C(O)c1cccnc1 | > 20 | inactive | –
Cn1c(-c2ccc3c(c2)OCO3)cc(=O)c2ccccc21 | > 20 | inactive | –
C=Cc1c(C)c2cc3nc(cc4[nH]c(cc5nc(cc1[nH]2)C(C)=C5CCC(=O)O)c(CCC(=O)O)c4C)[C@@]1(C)C3=CC=C(C(=O)OC)C1C(=O)OC (stereo partly specified) | > 20 | active | –
CC(O)(P(=O)(O)O)P(=O)(O)O | > 20 | inactive | –
Cc1cc(C)nc(NS(=O)(=O)c2ccc(N)cc2)n1 | > 20 | inactive | –
C/C=C(\C)C(=O)O[C@H]1[C@H](OC(C)=O)[C@@]2(CO)C(CC1(C)C)C1=CC[C@@H]3[C@@]4(C)CC[C@H](O[C@@H]5O[C@H](C(=O)O)[C@@H](O[C@@H]6O[C@H](CO)[C@@H](O)[C@H](O)[C@H]6O)[C@H](O)[C@H]5O[C@@H]5O[C@H](CO)[C@@H](O)[C@H](O)[C@H]5O)[C@](C)(CO)C4CC[C@@]3(C)[C@]1(C)C[C@H]2O (stereo partly specified) | > 20 | inactive | –
CN(C)CCC=C1c2ccccc2CCc2ccccc21 | 16.2 (≈ 58.3 µM) | active | > 6

SMILES | IC50 [µg/mL] | outcome | CC50 [µg/mL]
C=C1CC[C@H](O)C/C1=C/C=C1\CCC[C@]2(C)[C@@H]([C@H](C)CCCC(C)C)CC[C@@H]12 | > 20 | inactive | –
NC[C@@H]1O[C@H](O[C@H]2[C@@H](O)[C@H](O[C@@H]3[C@@H](O)[C@H](N)C[C@H](N)[C@H]3OC3O[C@H](CO)[C@@H](O)[C@H](O)[C@H]3N)O[C@@H]2CO)[C@H](N)[C@@H](O)[C@@H]1O (stereo partly specified) | 19.8 (≈ 32.1 µM) | active | –
COc1ccc2cc3[n+](cc2c1OC)CCc1cc2c(cc1-3)OCO2 | > 20 | inactive | –
CCOC(=O)[C@H](CCc1ccccc1)N[C@@H](C)C(=O)N1CCC[C@H]1C(=O)O | > 20 | inactive | –
CC(C)NNC(=O)c1ccncc1 | > 20 | inactive | –
Cc1c(N(C)CS(=O)(=O)O)c(=O)n(-c2ccccc2)n1C | > 20 | inactive | –
O=C(O)COCCN1CCN(C(c2ccccc2)c2ccc(Cl)cc2)CC1 (stereo unspecified) | > 20 | inactive | –
CN1CCC(=C2c3ccccc3CCc3sccc32)CC1 | > 20 | inactive | > 6
CC1(C)OC(=O)NC1=O | > 20 | inactive | –
CC(C)n1c(/C=C/[C@H](O)C[C@H](O)CC(=O)O)c(-c2ccc(F)cc2)c2ccccc21 | > 20 | inactive | 0.354 (≈ 0.86 µM)
COC1=CC(=O)C[C@@H](C)[C@]12Oc1c(Cl)c(OC)cc(OC)c1C2=O | > 20 | inactive | > 6
CC[C@H]1CN2CCc3cc(OC)c(OC)cc3[C@@H]2C[C@@H]1C[C@H]1NCCc2cc(O)c(OC)cc21 | > 20 | inactive | < 0.023
Nc1ccc(S(=O)(=O)NC(=O)c2ccccc2)cc1 | > 20 | inactive | –
C[C@H](N)[C@H](O)c1cccc(O)c1 | > 20 | inactive | –
CC1(C)S[C@@H]2[C@H](NC(=O)[C@H](N)c3ccccc3)C(=O)N2[C@H]1C(=O)OC1OC(=O)c2ccccc21 (stereo partly specified) | > 20 | inactive | –
CN1CCN(C(c2ccccc2)c2ccccc2)CC1 | > 20 | inactive | –
OCCN1CCN(CC/C=C2/c3ccccc3Sc3ccc(Cl)cc32)CC1 | 9.26 (≈ 23.1 µM) | active | > 6
CN(C)CCn1nnnc1SCC1=C(C(=O)O)N2C(=O)[C@@H](NC(=O)Cc3csc(N)n3)[C@H]2SC1 | > 20 | inactive | –
CCc1cccc(CC)c1NC(=O)CN(CC(=O)O)CC(=O)O | > 20 | inactive | –
O=C(CCNNC(=O)c1ccncc1)NCc1ccccc1 | 0.393 (≈ 1.32 µM) | active | –
CCN1C[C@]2(COC)CC[C@H](OC)[C@@]34C1[C@]1(OCO[C@@]15C[C@H](OC)[C@H]1C[C@@H]3[C@@H]5[C@H]1OC)[C@@H](O)[C@H]24 | > 20 | inactive | –

SMILES | IC50 [µg/mL] | outcome | CC50 [µg/mL]
CCC(c1ccc(O)cc1)C(CC)c1ccc(O)cc1 (stereo unspecified) | > 20 | inactive | –
CO[C@H]1C[C@H](O[C@H]2[C@H](C)[C@@H](O[C@@H]3O[C@H](C)C[C@H](N(C)C)[C@H]3OC(C)=O)[C@@H](C)C[C@@]3(CO3)C(=O)[C@H](C)[C@@H](OC(C)=O)[C@@H](C)[C@@H](C)OC(=O)[C@@H]2C)O[C@@H](C)[C@@H]1OC(C)=O | > 20 | inactive | –
CCC(=O)OCC(=O)[C@@]1(OC(=O)CC)[C@@H](C)C[C@H]2[C@@H]3CCC4=CC(=O)C=C[C@]4(C)[C@@]3(Cl)[C@@H](O)C[C@@]21C | > 20 | inactive | –
C#C[C@]1(OC(C)=O)CC[C@H]2[C@@H]3CCC4=C[C@@H](OC(C)=O)CC[C@@H]4[C@H]3CC[C@@]21C | > 20 | inactive | –
CNC(C)CCC=C(C)C (stereo unspecified) | > 20 | inactive | –
Cc1cc(-c2ccccc2)nnc1NCCN1CCOCC1 | > 20 | inactive | –
CC(C)(C)NC(=O)[C@@H]1C[C@@H]2CCCC[C@@H]2CN1C[C@@H](O)[C@H](Cc1ccccc1)NC(=O)[C@H](CC(N)=O)NC(=O)c1ccc2ccccc2n1 | 17.3 (≈ 25.7 µM) | active | –
CC(C)(C)CC(C)(C)c1ccc(OCOCCOCCO)c(Cc2cc(C(C)(C)CC(C)(C)C)cc(Cc3cc(C(C)(C)CC(C)(C)C)ccc3OCOCCOCCO)c2OCOCCOCCO)c1 | > 20 | inactive | –
Cc1ccnc(NS(=O)(=O)c2ccc(N)cc2)n1 | > 20 | inactive | –
CN1CC[C@]23c4ccccc4N[C@H]1[C@]21CCN(C)[C@H]3Nc2ccccc21 | > 20 | inactive | –
Clc1ccc(C(OCCN2CCCCC2)c2ccccc2)cc1 (stereo unspecified) | > 20 | inactive | > 6
COc1ccc(C(=O)c2ccccc2)c(O)c1 | > 20 | inactive | –
C[C@@H]1CCC[C@H](C)N1 | > 20 | inactive | –
Nc1ccc(S(=O)(=O)Nc2ccc(Cl)nn2)cc1 | 4.37 (≈ 15.3 µM) | active | –
CNCC(O)c1ccc(O)c(OC)c1 (stereo unspecified) | > 20 | inactive | –
CC1=CC(=O)C2=C(C)C[C@H](O)[C@@H]3[C@H](OC(=O)[C@H]3C)[C@@H]12 | > 20 | inactive | –
COc1c2c(nc3ccccc13)OC(C(C)(O)CO)C2 (stereo unspecified) | > 20 | inactive | –
Cc1cc(C(=O)NNCc2ccccc2)no1 | > 20 | inactive | –
